Active and inactive are the calls of the source.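 How the source made its calls, unless noted: active means normalized viability below 100% at a tested concentration; inactive means the rest.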
Experiments:
[1] = drug combination growth inhibition, ovarian cancer – cell-based, oncology-focused library, rucaparib conditional, profiling panel (AID 1508598); conditions: patient-derived ovarian cancer cells, CellTiter-Glo viability, 144 h, stronger effect = lower value
[2] = MELAS cybrid and Rieske KO viability enhancers – cell-based, MELAS cybrids, Rieske KO mouse fibroblasts, CellTiter-Glo, primary screen (AID 1508586;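 active means mean z-score across replicates of 1.96 or higher in either the MELAS or the Rieske mutant cell line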;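 further: z relative to plate mean and SD of compound and empty wells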); conditions: low glucose
[3] = galactose survival enhancers in mitochondrial complex I cybrids – cell-based, galactose medium, ATP luminescence, primary screen (AID 1645843;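 active means z-score of at least 1.8 in each of two replicates, scored against plate mean and spread of sample wells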;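 further: positive z means more ATP and so rescue of galactose-driven cybrid death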); conditions: complex I mutant cybrid cells, 72 h, stronger effect = higher value
[4] = liver-stage malaria parasite load reduction – cell-based, known kinase inhibitor set, luminescence, hepatoma host viability (AID 624392; call rule not given here;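 further: infected cells incubated roughly two days before readout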); conditions: Plasmodium liver stage in hepatoma cells, luciferase luminescence, concentration not given here; liver cell % of control: measured here: host liver cell viability; parasite % of control: stronger effect = lower value
[5] = altered dexamethasone sensitivity, NF-kB reporter, cell-based, luciferase, IL-1B stimulus (AID 624486; call rule not given here;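 on percent of negative control (+Dex): 100% = mean signal of vehicle control wells on the plate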); conditions: IL-1B + dexamethasone, luminescence; percent of negative control (+Dex): actives lie on both sides, concentration not given here; z-score: measured here: IL-1B alone, no Dex
[6] = C. elegans survival during P. aeruginosa infection – whole organism (AID 651566; call rule not given here;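 further: tested at 14 µM; sign flipped so higher z means a lower ratio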); conditions: C. elegans killed by P. aeruginosa, survival ratio
[7] = pro-inflammatory signaling induction in mouse macrophages – cell-based, murine, luminescence (AID 652131; call rule not given here); conditions: murine macrophage pro-inflammatory reporter, stronger effect = higher value
[8] = at 5 µM, OCI-P5x cells, with rucaparib 20 µM, 100% = cells with rucaparib alone
[9] = at 5 µM, OCI-P5x cells, without rucaparib
[10] = MELAS cybrid survival, CellTiter-Glo 48 h, stronger effect = higher value
[11] = Rieske KO mouse fibroblast survival, CellTiter-Glo 72 h
[12] = at 0.000305 µM, OCI-C5x cells, with rucaparib 10 µM, 100% = cells with rucaparib alone
[13] = at 0.000305 µM, OCI-C5x cells, without rucaparib
[14] = at 0.000305 µM, OCI-P5x cells, with rucaparib 20 µM, 100% = cells with rucaparib alone
[15] = at 0.000305 µM, OCI-P5x cells, without rucaparib
[16] = at 0.00122 µM, OCI-C5x cells, with rucaparib 10 µM, 100% = cells with rucaparib alone
[17] = at 0.00122 µM, OCI-C5x cells, without rucaparib
[18] = at 0.00122 µM, OCI-P5x cells, with rucaparib 20 µM, 100% = cells with rucaparib alone
[19] = at 0.00122 µM, OCI-P5x cells, without rucaparib
[20] = at 0.00488 µM, OCI-C5x cells, with rucaparib 10 µM, 100% = cells with rucaparib alone
[21] = at 0.00488 µM, OCI-C5x cells, without rucaparib
[22] = at 0.00488 µM, OCI-P5x cells, with rucaparib 20 µM, 100% = cells with rucaparib alone
[23] = at 0.00488 µM, OCI-P5x cells, without rucaparib
[24] = at 0.0195 µM, OCI-C5x cells, with rucaparib 10 µM, 100% = cells with rucaparib alone
[25] = at 0.0195 µM, OCI-C5x cells, without rucaparib
[26] = at 0.0195 µM, OCI-P5x cells, with rucaparib 20 µM, 100% = cells with rucaparib alone
[27] = at 0.0195 µM, OCI-P5x cells, without rucaparib
[28] = at 0.0781 µM, OCI-C5x cells, with rucaparib 10 µM, 100% = cells with rucaparib alone
[29] = at 0.0781 µM, OCI-C5x cells, without rucaparib
[30] = at 0.0781 µM, OCI-P5x cells, with rucaparib 20 µM, 100% = cells with rucaparib alone
[31] = at 0.0781 µM, OCI-P5x cells, without rucaparib
[32] = at 0.313 µM, OCI-C5x cells, with rucaparib 10 µM, 100% = cells with rucaparib alone
[33] = at 0.313 µM, OCI-C5x cells, without rucaparib
[34] = at 0.313 µM, OCI-P5x cells, with rucaparib 20 µM, 100% = cells with rucaparib alone
[35] = at 0.313 µM, OCI-P5x cells, without rucaparib
[36] = at 1.25 µM, OCI-C5x cells, with rucaparib 10 µM, 100% = cells with rucaparib alone
[37] = at 1.25 µM, OCI-C5x cells, without rucaparib
[38] = at 1.25 µM, OCI-P5x cells, with rucaparib 20 µM, 100% = cells with rucaparib alone
[39] = at 1.25 µM, OCI-P5x cells, without rucaparib
[40] = at 5 µM, OCI-C5x cells, with rucaparib 10 µM, 100% = cells with rucaparib alone
[41] = at 5 µM, OCI-C5x cells, without rucaparib

With `COc1cccc(-c2cc(F)ccc2[C@H]2Cc3nc(N)nc(C)c3C(=O)N2)n1` the viability [1, 8] was 4.5% (active) and the viability [1, 9] was 3.25% (active).
For `COc1ccc(C[C@@H]2NC(=O)[C@H]3CN(C(=O)Oc4ccc(Cl)cc4)CCN3C2=O)cc1`, the z-score [2, 10] was -0.205 (inactive), the z-score [2, 11] was 0.551 and the z-score [3] was -1.58 (inactive).
In the case of `COc1cc([C@H]2c3cc4c(cc3[C@@H](O[C@@H]3O[C@@H]5CO[C@@H](c6cccs6)O[C@H]5[C@H](O)[C@H]3O)[C@H]3COC(=O)[C@H]23)OCO4)cc(OC)c1O`, the viability [1, 12] is reported as 104% (inactive), the viability [1, 13] is reported as 117% (inactive) and the viability [1, 14] is reported as 100% (inactive). The viability [1, 15] was 116% (inactive), the viability [1, 16] was 115% (inactive) and the viability [1, 17] was 111% (inactive). The viability [1, 18] was 102% (inactive), the viability [1, 19] was 109% (inactive) and the viability [1, 20] was 97.4% (active). For the same molecule, the viability [1, 21] was 104% (inactive), the viability [1, 22] was 100% (inactive) and the viability [1, 23] was 109% (inactive). For the same molecule, the viability [1, 24] was 73.9% (active), the viability [1, 25] was 81.6% (active) and the viability [1, 26] was 102% (inactive). For the same molecule, the viability [1, 27] was 102% (inactive), the viability [1, 28] was 63.2% (active) and the viability [1, 29] was 73.7% (active). The viability [1, 30] was 87.9% (active), the viability [1, 31] was 60.7% (active) and the viability [1, 32] was 78.4% (active). For the same molecule, the viability [1, 33] was 56.8% (active), the viability [1, 34] was 71% (active) and the viability [1, 35] was 35.6% (active). The viability [1, 36] was 33.4% (active), the viability [1, 37] was 21.2% (active) and the viability [1, 38] was 54.6% (active). For the same molecule, the viability [1, 39] was 23.6% (active), the viability [1, 40] was 8.34% (active) and the viability [1, 41] was 7.07% (active). The viability [1, 8] was 12.4% (active) and the viability [1, 9] was 7.92% (active).
For `COc1cccc2c1C(=O)c1c(O)c3c(c(O)c1C2=O)C[C@@](O)(C(=O)CO)C[C@H]3O[C@H]1C[C@H](N)[C@H](O)[C@H](C)O1`, the viability [1, 12] was 127% (inactive), the viability [1, 13] was 120% (inactive) and the viability [1, 14] was 109% (inactive). For the same molecule, the viability [1, 15] was 109% (inactive), the viability [1, 16] was 111% (inactive) and the viability [1, 17] was 111% (inactive). The viability [1, 18] was 110% (inactive), the viability [1, 19] was 106% (inactive) and the viability [1, 20] was 118% (inactive). The viability [1, 21] was 117% (inactive), the viability [1, 22] was 104% (inactive) and the viability [1, 23] was 108% (inactive). For the same molecule, the viability [1, 24] was 130% (inactive), the viability [1, 25] was 110% (inactive) and the viability [1, 26] was 103% (inactive). For the same molecule, the viability [1, 27] was 106% (inactive), the viability [1, 28] was 115% (inactive) and the viability [1, 29] was 103% (inactive). The viability [1, 30] was 97.4% (active), the viability [1, 31] was 82% (active) and the viability [1, 32] was 164% (inactive). For the same molecule, the viability [1, 33] was 125% (inactive), the viability [1, 34] was 58.8% (active) and the viability [1, 35] was 32.7% (active). For the same molecule, the viability [1, 36] was 50% (active), the viability [1, 37] was 16.5% (active) and the viability [1, 38] was 10.3% (active). The viability [1, 39] was 13.8% (active), the viability [1, 40] was 4.6% (active) and the viability [1, 41] was 1.33% (active). The viability [1, 8] was 5.65% (active) and the viability [1, 9] was 8.22% (active).
With `C[C@H](O[C@H]1OCCN(Cc2n[nH]c(=O)[nH]2)[C@H]1c1ccc(F)cc1)c1cc(C(F)(F)F)cc(C(F)(F)F)c1` the viability [1, 12] was 106% (inactive), the viability [1, 13] was 113% (inactive) and the viability [1, 14] was 100% (inactive). For the same molecule, the viability [1, 15] was 105% (inactive), the viability [1, 16] was 111% (inactive) and the viability [1, 17] was 113% (inactive). For the same molecule, the viability [1, 18] was 109% (inactive), the viability [1, 19] was 105% (inactive) and the viability [1, 20] was 122% (inactive). The viability [1, 21] was 123% (inactive), the viability [1, 22] was 110% (inactive) and the viability [1, 23] was 114% (inactive). The viability [1, 24] was 108% (inactive), the viability [1, 25] was 114% (inactive) and the viability [1, 26] was 115% (inactive). The viability [1, 27] was 112% (inactive), the viability [1, 28] was 117% (inactive) and the viability [1, 29] was 125% (inactive). The viability [1, 30] was 117% (inactive), the viability [1, 31] was 117% (inactive) and the viability [1, 32] was 116% (inactive). The viability [1, 33] was 130% (inactive), the viability [1, 34] was 112% (inactive) and the viability [1, 35] was 119% (inactive). For the same molecule, the viability [1, 36] was 120% (inactive), the viability [1, 37] was 144% (inactive) and the viability [1, 38] was 117% (inactive). The viability [1, 39] was 113% (inactive), the viability [1, 40] was 80.9% (active) and the viability [1, 41] was 147% (inactive). The viability [1, 8] was 36.6% (active) and the viability [1, 9] was 97.5% (active).
For `COCCN1C(=O)N(C(C)C)C(=O)C12CCN(Cc1c(F)cccc1Cl)CC2`, the z-score [2, 10] was -0.424 (inactive), the z-score [2, 11] was -0.375 and the z-score [3] was 2.07 (inactive).
With `COC1=C2C[C@H](C)C[C@@H](OC)[C@H](O)[C@H](C)/C=C(\C)[C@H](OC(N)=O)[C@@H](OC)/C=C/C=C(\C)C(=O)NC(=CC1=O)C2=O` the viability [1, 12] was 97.2% (active), the viability [1, 13] was 99.7% (active) and the viability [1, 14] was 108% (inactive). The viability [1, 15] was 102% (inactive), the viability [1, 16] was 107% (inactive) and the viability [1, 17] was 106% (inactive). For the same molecule, the viability [1, 18] was 93.1% (active), the viability [1, 19] was 103% (inactive) and the viability [1, 20] was 114% (inactive). The viability [1, 21] was 109% (inactive), the viability [1, 22] was 14.8% (active) and the viability [1, 23] was 14.2% (active). The viability [1, 24] was 29.6% (active), the viability [1, 25] was 12.1% (active) and the viability [1, 26] was 5.75% (active). The viability [1, 27] was 4.97% (active), the viability [1, 28] was 16.4% (active) and the viability [1, 29] was 9.53% (active). The viability [1, 30] was 5.79% (active), the viability [1, 31] was 4.23% (active) and the viability [1, 32] was 11.1% (active). The viability [1, 33] was 7.02% (active), the viability [1, 34] was 5.27% (active) and the viability [1, 35] was 4.3% (active). The viability [1, 36] was 9.96% (active), the viability [1, 37] was 7.13% (active) and the viability [1, 38] was 5.24% (active). The viability [1, 39] was 3.95% (active), the viability [1, 40] was 6.19% (active) and the viability [1, 41] was 5.94% (active). The viability [1, 8] was 4.11% (active) and the viability [1, 9] was 3.72% (active).
For `Nc1nonc1-c1nc2cnccc2n1C1CC1`, the liver cell % of control [4] was 86.3%, the parasite % of control [4] was 247% (inactive) and the percent of negative control (+Dex) [5] was 45% (active). The z-score [5] was -5.63, the z-score [6] was -0.345 (inactive) and the z-score [7] was -0.857 (inactive). For the same molecule, the z-score [2, 10] was -0.391 (inactive) and the z-score [2, 11] was -0.585.
In the case of `Cc1cccc(Nc2ncc(-c3ccccc3)o2)c1`, the liver cell % of control [4] is reported as 79.5%, the parasite % of control [4] is reported as 180% (inactive) and the percent of negative control (+Dex) [5] is reported as 272% (active). The z-score [5] was 15.2, the z-score [6] was -1.25 (inactive) and the z-score [7] was 1.33 (inactive). For the same molecule, the z-score [2, 10] was 0.673 (inactive) and the z-score [2, 11] was -0.569.

Reference: PubChem BioAssay
